From PubChem BioAssay AID1159580 (chemical genetic matrix, 2015)
Values joined by “and” are separate entries in the source; they are usually repeats but may differ in a detail not shown here. Equal values may be shown once. The whole screen tested about 5,500 compounds, of which about 2,000 (36%) were called active. Inconclusive results (about 18%) are left out. No stated cut-off is given here; in the data, active means normalized growth mostly below about 0.91 (no sharp cut-off); inconclusive means no clear call, values can overlap the other calls; inactive means mostly above about 0.92. The list shows a part of the results.

Test: chemical genetic growth profiling, strain panel (AID 1159580);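 further: tested at 20 µM; growth read once vehicle control cultures reached saturation at 30 °C; 1 = growth at the plate median or of vehicle wells; lower values mean less growth of the strain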
Settings: S. cerevisiae deletion strains, growth OD

Measured: normalized growth

c1ccc2[nH]c(-c3cscn3)nc2c1
active: locus YDR195W, strain ref2 1.15 [resistant] | locus YEL003W, strain gim4, active compounds read low 0.132 | locus YER155C, strain BEM2 (second series), active compounds read low 0.833
inactive: locus YAL021C, strain ccr4, active compounds read low 0.964 | locus YAL026C, strain drs2, active compounds read low 0.956 | locus YAL030W, strain snc1, active compounds read low 1.01 | locus YBL061C, strain skt5, active compounds read low 1.01 | locus YBR009C, strain hhf1, active compounds read low 0.965 | locus YBR021W, strain FUR4, active compounds read low 0.946 | locus YBR023C, strain chs3, active compounds read low 0.993 | locus YBR171W, strain sec66, active compounds read low 1 | locus YBR229C, strain ROT2, active compounds read low 0.991 | locus YBR231C, strain swc5, active compounds read low 0.958 | locus YBR279W, strain paf1, active compounds read low 1.01 | locus YCL011C, strain gbp2, active compounds read low 0.982 | locus YCL016C, strain dcc1, active compounds read low 0.95 | locus YCL029C, strain bik1, active compounds read low 0.945 | locus YCL061C, strain MRC1, active compounds read low 0.991 | locus YCL069W, strain vba3, active compounds read low 0.996 | locus YCR088W, strain abp1, active compounds read low 1.01 | locus YDL005C, strain med2, active compounds read low 1.02 | locus YDL035C, strain GPR1, active compounds read low 0.996 | locus YDL040C, strain nat1, active compounds read low 1.01 | locus YDL074C, strain BRE1, active compounds read low 0.94 | locus YDL101C, strain DUN1, active compounds read low 1.01 | locus YDL134C, strain PPH21, active compounds read low 0.998 | locus YDL185W, strain tfp1, active compounds read low 1.01 | locus YDL192W, strain arf1, active compounds read low 1.01 | locus YDR069C, strain doa4, active compounds read low 0.988 | locus YDR101C, strain arx1, active compounds read low 0.945 | locus YDR137W, strain rgp1, active compounds read low 0.91 | locus YDR159W, strain sac3, active compounds read low 0.965 | locus YDR162C, strain NBP2, active compounds read low 1.01 | locus YDR297W, strain sur2, active compounds read low 1.03 | locus YDR318W, strain mcm21, active compounds read low 0.998 | locus YDR334W, strain swr1, active compounds read low 0.998 | locus YDR335W, strain msn5, active compounds read low 1.02 | locus YDR388W, active compounds read low 1.01 | locus YDR392W, strain spt3, active compounds read low 0.867 | locus YDR502C, strain sam2, active compounds read low 0.971 | locus YEL037C, strain rad23, active compounds read low 0.991 | locus YEL061C, strain CIN8 (second series), active compounds read low 1 | locus YEL061C, strain CIN8, active compounds read low 0.987 | locus YER015W, strain faa2, active compounds read low 0.997 | locus YER016W, strain bim1, active compounds read low 0.995 | locus YER110C, active compounds read low 1.02 | locus YER111C, strain swi4, active compounds read low 1.01 | locus YER155C, strain BEM2, active compounds read low 0.991 | locus YER167W, strain BCK2, active compounds read low 0.997 | locus YFR010W, strain ubp6, active compounds read low 0.986 | locus YGL078C, strain dbp3, active compounds read low 1.01 | locus YGL086W, strain mad1, active compounds read low 0.959 | locus YGL167C, strain pmr1, active compounds read low 1.02 | locus YGL173C, strain kem1, active compounds read low 1.01 | locus YGL227W, strain vid30, active compounds read low 1.02 | locus YGL240W, strain doc1, active compounds read low 0.957 | locus YGL248W, strain PDE1, active compounds read low 0.992 | locus YGL253W, strain hxk2, active compounds read low 0.998 | locus YGR135W, strain pre9, active compounds read low 1.04 | locus YGR252W, strain gcn5, active compounds read low 0.962 | locus YHR013C, strain ard1, active compounds read low 0.922 | locus YHR027C, strain rpn1, active compounds read low 1.01 | locus YHR030C, strain SLT2, active compounds read low 0.992 and 0.96 | locus YHR079C, strain IRE1 (second series), active compounds read low 1 | locus YHR079C, strain IRE1, active compounds read low 0.963 | locus YHR094C, strain hxt1, active compounds read low 1.01 | locus YHR129C, strain ARP1, active compounds read low 0.993 | locus YHR142W, strain chs7, active compounds read low 1 | locus YHR200W, strain rpn10, active compounds read low 1 | locus YIL066C, strain RNR3, active compounds read low 0.954 | locus YIL073C, strain SPO22, active compounds read low 1.06 | locus YIL125W, strain kgd1, active compounds read low 1 | locus YIR030C, strain dcg1, active compounds read low 0.994 | locus YJL092W, strain hpr5, active compounds read low 0.997 | locus YJL095W, strain BCK1 (second series), active compounds read low 1.02 | locus YJL095W, strain BCK1, active compounds read low 0.997 and 0.958 | locus YJL115W, strain asf1, active compounds read low 1 | locus YJL129C, strain trk1, active compounds read low 1.02 | locus YJL134W, strain LCB3, active compounds read low 1 | locus YJL154C, strain vps35, active compounds read low 1.01 | locus YJL164C, strain tpk1, active compounds read low 0.966 | locus YJL166W, strain qcr8, active compounds read low 1 | locus YJL168C, strain set2, active compounds read low 1.01 | locus YJL187C, strain SWE1 (second series), active compounds read low 0.974 | locus YJR043C, strain POL32, active compounds read low 0.964 | locus YJR066W, strain TOR1, active compounds read low 0.917 | locus YJR075W, strain HOC1, active compounds read low 0.979 | locus YKL009W, strain mrt4, active compounds read low 1.02
